# Article PMC5540273 (PLoS ONE, 2017)
# Experiments:
# Settings in all cases: concentration: 1 μM, replicates: in singlicate; n = 1
# EPHB2 = tested on: EPHB2
# EPHB3 = tested on: EPHB3
# EPHB4 = tested on: EPHB4
# EPHB6 = tested on: EPHB6
# ERBB2 = tested on: ERBB2
# ERBB3 = tested on: ERBB3
# ERBB4 = tested on: ERBB4
# ERK1 = tested on: T1, ERK1
# T1 construct: gene MAPK3
# ERK2 = tested on: T2, ERK2
# T2 construct: gene MAPK1
# ERK3 = tested on: T3, ERK3
# T3 construct: gene MAPK6
# ERK4 = tested on: T4, ERK4
# T4 construct: gene MAPK4
# ERK5 = tested on: T5, ERK5
# T5 construct: gene MAPK7
# ERK8 = tested on: T6, ERK8
# T6 construct: gene MAPK15
# ERN1 = tested on: ERN1
# FAK = tested on: T7, FAK
# T7 construct: gene PTK2
# FER = tested on: FER
# FES = tested on: FES
# FGFR1 = tested on: FGFR1
# FGFR2 = tested on: FGFR2
# FGFR3 = tested on: FGFR3
# 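Further: KINOMEscan kinase panel screen.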
Compound,%Inh (EPHB2),%Inh (EPHB3),%Inh (EPHB4),%Inh (EPHB6),%Inh (ERBB2),%Inh (ERBB3),%Inh (ERBB4),%Inh (ERK1),%Inh (ERK2),%Inh (ERK3),%Inh (ERK4),%Inh (ERK5),%Inh (ERK8),%Inh (ERN1),%Inh (FAK),%Inh (FER),%Inh (FES),%Inh (FGFR1),%Inh (FGFR2),%Inh (FGFR3)
Cl.O=S(=O)(c1cccc(F)c1)c1ccc(Nc2ncnc3cc(Br)sc23)cc1Cl [GSK306886],42%,19%,17%,0%,98.7%,0%,43%,0%,0%,10%,44%,4%,0%,11%,0%,14%,13%,0%,0%,16%
Cl.c1ccc(Cn2ccc3cc(Nc4ncnc5ccccc45)ccc32)cc1 [GW275568],6%,4%,18%,33%,100%,29%,88%,0%,0%,4%,46%,7%,0%,0%,0%,17%,15%,0%,0%,28%
FC(F)(F)c1cc(Nc2nccc(-c3c(-c4ccc(Cl)cc4)nn4ncccc34)n2)ccc1Cl [GW829351],0%,0%,0%,0%,0%,0%,45%,0%,0%,0%,0%,0%,0%,0%,0%,0%,0%,0%,0%,0%
COC(=O)c1cccc(NC(=O)NCCNc2ccnc(Nc3ccc(F)cc3)n2)c1 [GSK1379883],0%,21%,6%,4%,14%,15%,28%,0%,11%,0%,4%,0%,0%,21%,0%,19%,7%,0%,43%,15%
Cc1cccc(-c2nc(Nc3ccc4[nH]nnc4c3)c3ccccc3n2)n1 [GW867587],0%,0%,0%,0%,0%,0%,11%,0%,0%,0%,0%,0%,0%,0%,0%,0%,0%,0%,0%,0%
c1ccc(-c2ccc3c(-c4ccnc(Nc5ccc6c(c5)OCCO6)n4)cnn3n2)cc1 [GW818941],3%,13%,10%,0%,21%,15%,0%,11%,6%,0%,0%,0%,92.7%,0%,6%,23%,0%,18%,0%,15%
Fc1ccc(-c2ncn(CCCNCc3ccccc3)c2-c2ccncc2)cc1,14%,19%,17%,36%,10%,23%,0%,5%,14%,0%,14%,0%,13%,14%,0%,13%,23%,0%,0%,0%
Fc1cccc(COc2ccc(Nc3ncnc4cc[nH]c34)cc2Cl)c1,20%,0%,22%,19%,100%,11%,83%,8%,24%,22%,9%,0%,7%,35%,11%,31%,21%,14%,8%,10%
CCc1nc(-c2cccc(N(C)S(=O)(=O)c3ccccc3)c2)c(-c2ccnc(Nc3ccc(N4CCN(C(C)=O)CC4)nc3)n2)s1 [GSK1645895],0%,0%,0%,96.9%,17%,0%,26%,0%,0%,0%,18%,19%,0%,28%,0%,0%,0%,0%,0%,3%
Nc1n[nH]c2nnc(-c3ccccc3)cc12 [SB-517389],80%,10%,22%,0%,7%,0%,0%,0%,0%,16%,30%,0%,18%,3%,0%,0%,0%,0%,5%,11%
